Structures are written as SMILES. About 83,000 compounds went through this panel and 20% of them were active in at least one assay; those are over-represented in the sample as a whole.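 48-hour exposure, single concentration, 96-well plates; percent growth endpoint where 0 means no net growth. Active: below 10.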 A number with no mark means an inactive call. The source made the active and inactive calls.

Test systems include DU-145 prostate; K-562 leukemia; MALME-3M melanoma; MDA-MB-231 breast; RXF 393 renal; SF-268 CNS; SF-295 CNS; SF-539 CNS; UACC-257 melanoma; M14 melanoma; HCT-15 colon; HT29 colon; SNB-75 CNS; SNB-19 CNS; U251 CNS; PC-3 prostate; UACC-62 melanoma; LOX IMVI melanoma; SK-MEL-28 melanoma; SK-MEL-5 melanoma.
What all share (test): NCI-60 one-dose screen, 48 h (100 = growth as untreated, 0 = no growth, -100 = all killed)
Settings in all cases: 10 µM unless noted

With `CN1CCc2c(Sc3ccc(C(=O)NO)cc3)c3ccccc3n2C1`, the growth is 36.8% with DU-145 prostate; 28.2% in the experiment with K-562 leukemia; 42.4% in the experiment with MALME-3M melanoma; 8.01% (active) in the experiment with MDA-MB-231 breast; 52.5% in the experiment with RXF 393 renal; 35.9% in the experiment with SF-268 CNS. Besides, the growth with SF-295 CNS was 40.6%; in the experiment on SF-539 CNS, 17.1%; in the experiment with UACC-257 melanoma, 14.1%; in the experiment with M14 melanoma, 38.1%; in the experiment on HCT-15 colon it was 75.6%; in the experiment with HT29 colon, 48.9%. In addition, the growth in the experiment on SNB-75 CNS was 25.8%; in the experiment with SNB-19 CNS, 53.4%; in the experiment with U251 CNS it was 23.8%; in the experiment with PC-3 prostate it was 20.8%; in the experiment on UACC-62 melanoma, 38.9%; in the experiment with LOX IMVI melanoma it was 11.6%. In addition, the growth in the experiment with SK-MEL-28 melanoma was 14.7%.
Regarding `Cc1nc2cc(Nc3nc(NCCN)nc(Nc4ccc(F)cc4)n3)ccc2n1Cc1ccccc1`, the growth in the experiment on DU-145 prostate is 82.2%; with K-562 leukemia it was -36.8% (active); in the experiment on MALME-3M melanoma, 93.5%; in the experiment with MDA-MB-231 breast, 60.4%; with RXF 393 renal, 72%; with SF-268 CNS it was 71.8%. For the same compound, the growth in the experiment on SF-295 CNS was 79.8%; in the experiment on SF-539 CNS, 96%; in the experiment with UACC-257 melanoma it was 90.5%; in the experiment on M14 melanoma, 81.6%; in the experiment with HCT-15 colon, 100%; in the experiment on HT29 colon it was 35.1%. The growth with SNB-75 CNS was 84.2%; with SNB-19 CNS, 91.6%; with U251 CNS, 77.4%; in the experiment on SK-MEL-5 melanoma, 86.6%; in the experiment on LOX IMVI melanoma, 58.2%; with SK-MEL-28 melanoma, 107%.
For `O=C1C(N2CCOCC2)=Cc2cccc3cccc1c23`, the growth is 104% with DU-145 prostate; 30.8% in the experiment with K-562 leukemia; 113% in the experiment with MALME-3M melanoma; 106% in the experiment with MDA-MB-231 breast; 99.3% in the experiment with RXF 393 renal; 93.8% in the experiment on SF-268 CNS. The growth is 112% in the experiment with SF-295 CNS; 97.5% in the experiment on SF-539 CNS; 101% in the experiment with UACC-257 melanoma; 104% in the experiment with M14 melanoma; 92.6% in the experiment on HCT-15 colon; 92.4% in the experiment on HT29 colon. The growth in the experiment on SNB-75 CNS was 86.9%; in the experiment on SNB-19 CNS it was 92.4%; in the experiment with U251 CNS it was 92.8%; with PC-3 prostate, 95.4%; in the experiment with UACC-62 melanoma, 91.2%; with SK-MEL-28 melanoma, 97.5%.
Turning to `COc1cccc(C2CC(=O)Nc3cc4c(cc32)CCC4)c1OC` (stereo not drawn), the growth is 51.9% in the experiment on DU-145 prostate; 14.1% in the experiment with K-562 leukemia; 55.7% with MALME-3M melanoma; 60.3% with MDA-MB-231 breast; 57% with RXF 393 renal; 66.2% in the experiment with SF-268 CNS. In addition, the growth in the experiment with SF-295 CNS is 29%; in the experiment on SF-539 CNS it was 60.7%; with UACC-257 melanoma it was 71.7%; in the experiment on M14 melanoma, 25.5%; with HCT-15 colon, 36.4%; in the experiment on HT29 colon it was 9.41% (active). Further, the growth in the experiment on SNB-75 CNS was 35.3%; in the experiment on SNB-19 CNS it was 80.8%; in the experiment on U251 CNS it was 42.4%; in the experiment with PC-3 prostate it was 69.3%; in the experiment on UACC-62 melanoma it was 52.1%; with LOX IMVI melanoma it was 59.6%. Besides, the growth in the experiment on SK-MEL-28 melanoma was 68.9%.
As to `O=C1c2ccccc2C(=O)c2c(Nc3ccc(CCO)cc3)ccc(O)c21`, the growth in the experiment on DU-145 prostate was 60.7%; with K-562 leukemia, 17.2%; in the experiment with MALME-3M melanoma, 77.2%; in the experiment on MDA-MB-231 breast it was 56.4%; with RXF 393 renal it was 74.6%; in the experiment with SF-268 CNS it was 60.4%. In addition, the growth was 50.2% with SF-295 CNS; 84.8% in the experiment on SF-539 CNS; 101% in the experiment with UACC-257 melanoma; 80.3% with M14 melanoma; 61.7% with HCT-15 colon; 57.4% in the experiment with HT29 colon. For the same compound, the growth in the experiment with SNB-75 CNS was 64.3%; in the experiment on SNB-19 CNS it was 84.8%; with U251 CNS, 74.2%; in the experiment with SK-MEL-5 melanoma, 86.7%; in the experiment with UACC-62 melanoma it was 74.9%; with LOX IMVI melanoma, 51.6%. Besides, the growth in the experiment with SK-MEL-28 melanoma is 44.8%.
With `COc1c(O)c2c3c(c1OC)-c1ccccc1CC3N(S(=O)(=O)c1ccc(C)cc1)CC2` (stereo not drawn), the growth in the experiment with DU-145 prostate is 36.5%; in the experiment on K-562 leukemia it was 23%; in the experiment with MALME-3M melanoma, 58.6%; in the experiment on MDA-MB-231 breast, 52.7%; with RXF 393 renal, 58.6%; in the experiment on SF-268 CNS, 55.1%. The growth was 85.2% with SF-295 CNS; 41.2% in the experiment on SF-539 CNS; 54.7% in the experiment on UACC-257 melanoma; 31.2% with M14 melanoma; 37.3% in the experiment on HCT-15 colon; 121% in the experiment with HT29 colon. In addition, the growth is 22.8% in the experiment with SNB-75 CNS; 61.6% in the experiment on SNB-19 CNS; 22.5% in the experiment with U251 CNS; 48.5% with PC-3 prostate; 51.7% in the experiment on LOX IMVI melanoma; 53.2% in the experiment on SK-MEL-28 melanoma.
For the compound `O=C1OCC2=C1C(c1ccc3c(c1)OCO3)CC(=O)N2c1cccc(Cl)c1` (stereo not drawn), the growth was 107% with DU-145 prostate; 102% in the experiment on K-562 leukemia; 88.4% in the experiment on MALME-3M melanoma; 101% in the experiment on MDA-MB-231 breast; 96.5% in the experiment with RXF 393 renal; 110% with SF-268 CNS. For the same compound, the growth is 96% in the experiment with SF-295 CNS; 104% in the experiment with SF-539 CNS; 104% in the experiment with UACC-257 melanoma; 121% with M14 melanoma; 101% with HCT-15 colon; 97.5% with HT29 colon. The growth in the experiment on SNB-75 CNS is 80.7%; in the experiment with SNB-19 CNS, 93%; in the experiment on U251 CNS, 99.9%; in the experiment on PC-3 prostate, 102%; in the experiment on UACC-62 melanoma, 102%; in the experiment on LOX IMVI melanoma, 98%. In addition, the growth in the experiment on SK-MEL-28 melanoma is 101%.
Regarding `c1ccc2cc(Cn3c(-c4ccc5ccccc5c4)[n+](Cc4ccc5ccccc5c4)c4ccccc43)ccc2c1`, the growth in the experiment on DU-145 prostate is -19.2% (active); with K-562 leukemia it was -45.1% (active); with MALME-3M melanoma, -58% (active); in the experiment with MDA-MB-231 breast it was -72.9% (active); in the experiment with RXF 393 renal, -65% (active); with SF-268 CNS, -83.5% (active). In addition, the growth is -79.1% (active) with SF-295 CNS; -75.2% (active) with SF-539 CNS; -38.5% (active) in the experiment with UACC-257 melanoma; -72.8% (active) in the experiment with M14 melanoma; -74.6% (active) in the experiment on HCT-15 colon; -71.7% (active) in the experiment on HT29 colon. Also, the growth in the experiment on SNB-75 CNS is -69.5% (active); with SNB-19 CNS, -76.4% (active); in the experiment on U251 CNS, -78.6% (active); with PC-3 prostate, -57.8% (active); in the experiment with UACC-62 melanoma, -87.8% (active); in the experiment on SK-MEL-28 melanoma it was -55.3% (active).

The values above are taken from PubChem BioAssay (NCI).
